The results in this text go back to PubChem BioAssay.

A short description of assay [1]: antimalarial activity against Dd2 strain (AID 2302;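 active = growth inhibition above 50% at the single 2 µM test dose, taken to imply half-maximal potency below 2 µM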;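 also: 0% = DMSO untreated growth and 100% = chloroquine plus artemisinin killed control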). The settings on record: P. falciparum Dd2 in RBCs, LDH growth readout, 72 h; at 2 µM; hits give high values.
Assay [2] in a line: HepG2 cytotoxicity, primary screen, cytotoxicity control for P. falciparum antimalarial project, cell-based, ATP luminescence (AID 2303;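 active = inhibition above 50%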;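 also: 0% = DMSO wells and 100% = digitonin-killed cells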). The following applies: HepG2 viability, 24-48 h, at 10 µM, hits give high values.
Assay [3] addresses L-lactate dehydrogenase (Plasmodium falciparum (isolate CDC / Honduras)) (UniProt Q27743). In words: PfLDH activity inhibition – cell lysate, 3D7 strain, counter-screen for P. falciparum growth inhibition project (AID 2304).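 Also: 0% = vehicle and 100% = reference inhibitor.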 The settings on record: P. falciparum 3D7 crude extract, LDH APAD/NBT absorbance; at 2 µM; hits give high values.
Assay [4] can be described thus: inhibition of 3D7 malaria parasite growth – strain 3D7 (AID 2306).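 Also: 0% = DMSO wells and 100% = chloroquine plus artemisinin control wells.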 The settings on record: P. falciparum 3D7 erythrocytic growth, LDH absorbance, 72 h; at 2 µM; hits give high values.
The target in assay [5] is Calcium-dependent protein kinase 1 (Plasmodium falciparum (isolate 3D7)) (UniProt P62344). In words: PfCDPK1 kinase inhibitors, biochemical, TCAMS library (AID 1159585; cut-off not given, nearly all actives have IC50 up to about 0.98 µM;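 also: inhibitors leave more ATP so luminescence rises with inhibition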). The following applies: recombinant PfCDPK1, Kinase-Glo ATP depletion luminescence. For orientation: Kinase-Glo reads ATP consumption through a luciferase reaction.
Sequence of Calcium-dependent protein kinase 1 (Plasmodium falciparum (isolate 3D7)) (P62344 whole entry, looked up): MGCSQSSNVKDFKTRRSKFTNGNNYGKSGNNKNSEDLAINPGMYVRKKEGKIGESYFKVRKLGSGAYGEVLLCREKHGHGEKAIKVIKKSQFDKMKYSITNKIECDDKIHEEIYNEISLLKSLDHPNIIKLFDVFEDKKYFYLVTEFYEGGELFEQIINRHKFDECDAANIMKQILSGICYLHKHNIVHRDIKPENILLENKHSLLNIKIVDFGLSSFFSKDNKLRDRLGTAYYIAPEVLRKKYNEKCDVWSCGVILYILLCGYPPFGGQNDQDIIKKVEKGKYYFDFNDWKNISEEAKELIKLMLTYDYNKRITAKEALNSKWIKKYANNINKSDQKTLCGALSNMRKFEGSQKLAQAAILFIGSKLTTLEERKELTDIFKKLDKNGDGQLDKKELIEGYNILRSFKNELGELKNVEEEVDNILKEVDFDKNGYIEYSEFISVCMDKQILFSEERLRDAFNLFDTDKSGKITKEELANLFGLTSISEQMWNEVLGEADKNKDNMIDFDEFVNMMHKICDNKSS
For assay [6], the target named is Plasmodium falciparum protein kinase 6 (PK6, PF3D7_1337100) (UniProt Q8IDW1). In words: PfPK6 kinase inhibitors, biochemical, TCAMS library (AID 1159586). The following applies: recombinant PfPK6, Kinase-Glo ATP depletion luminescence.
Sequence of Plasmodium falciparum protein kinase 6 (PK6, PF3D7_1337100) (Q8IDW1 1-305): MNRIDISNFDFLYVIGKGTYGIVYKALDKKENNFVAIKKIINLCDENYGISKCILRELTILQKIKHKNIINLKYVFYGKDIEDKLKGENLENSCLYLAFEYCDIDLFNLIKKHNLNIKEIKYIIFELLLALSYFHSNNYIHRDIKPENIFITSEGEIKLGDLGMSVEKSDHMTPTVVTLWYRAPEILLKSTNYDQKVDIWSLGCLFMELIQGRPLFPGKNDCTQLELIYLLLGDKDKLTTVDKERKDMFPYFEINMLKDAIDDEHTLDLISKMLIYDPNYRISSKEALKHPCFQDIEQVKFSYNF
Assay [7] addresses Protein kinase 7 (PK7), Plasmodium falciparum 3D7 (PF3D7_0213400) (UniProt Q7YTF7). In words: inhibition of Plasmodium PK7 catalytic activity – biochemical, TCAMS antimalarial set, Kinase-Glo luminescence (AID 1159587). The settings on record: recombinant PfPK7, Kinase-Glo ATP depletion luminescence.
The target in assay [8] is Calcium-dependent protein kinase 4 (Plasmodium falciparum (isolate 3D7)) (UniProt Q8IBS5). In words: PfCDPK4 kinase inhibitors, biochemical, TCAMS library (AID 1159588; cut-off not given, nearly all actives have IC50 up to about 0.91 µM). The following applies: recombinant PfCDPK4, Kinase-Glo ATP depletion luminescence.
Sequence of Calcium-dependent protein kinase 4 (Plasmodium falciparum (isolate 3D7)) (Q8IBS5 whole entry, looked up): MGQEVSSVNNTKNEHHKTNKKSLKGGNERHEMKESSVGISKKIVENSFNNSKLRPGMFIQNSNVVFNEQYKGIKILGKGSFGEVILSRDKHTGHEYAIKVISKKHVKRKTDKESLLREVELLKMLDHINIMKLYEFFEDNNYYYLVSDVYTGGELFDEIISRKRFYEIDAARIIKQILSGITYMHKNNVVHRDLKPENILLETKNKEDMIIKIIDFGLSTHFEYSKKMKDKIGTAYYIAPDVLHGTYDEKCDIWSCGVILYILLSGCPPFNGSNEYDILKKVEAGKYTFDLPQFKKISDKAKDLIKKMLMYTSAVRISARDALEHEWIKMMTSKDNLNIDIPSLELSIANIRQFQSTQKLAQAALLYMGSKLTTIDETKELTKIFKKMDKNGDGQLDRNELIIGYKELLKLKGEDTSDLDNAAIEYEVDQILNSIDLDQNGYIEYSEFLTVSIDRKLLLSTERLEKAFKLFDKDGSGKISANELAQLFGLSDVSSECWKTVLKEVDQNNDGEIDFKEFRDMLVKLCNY

Values without a mark were called inactive. For some of these results: Entries with a potency or affinity are not part of this list. The source made the active and inactive calls. Unless noted, no rule for the calls is given here.

Sequence of L-lactate dehydrogenase (Plasmodium falciparum (isolate CDC / Honduras)) (Q27743 whole entry, looked up): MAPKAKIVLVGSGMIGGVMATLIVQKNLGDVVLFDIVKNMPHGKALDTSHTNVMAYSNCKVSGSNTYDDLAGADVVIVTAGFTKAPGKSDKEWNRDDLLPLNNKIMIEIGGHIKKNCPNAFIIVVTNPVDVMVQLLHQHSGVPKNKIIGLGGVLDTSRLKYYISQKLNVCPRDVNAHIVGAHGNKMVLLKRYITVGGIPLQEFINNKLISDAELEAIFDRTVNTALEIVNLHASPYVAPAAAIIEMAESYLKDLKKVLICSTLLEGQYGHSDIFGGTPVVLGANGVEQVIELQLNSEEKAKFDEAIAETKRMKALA
Sequence of Protein kinase 7 (PK7), Plasmodium falciparum 3D7 (PF3D7_0213400) (Q7YTF7 1-343): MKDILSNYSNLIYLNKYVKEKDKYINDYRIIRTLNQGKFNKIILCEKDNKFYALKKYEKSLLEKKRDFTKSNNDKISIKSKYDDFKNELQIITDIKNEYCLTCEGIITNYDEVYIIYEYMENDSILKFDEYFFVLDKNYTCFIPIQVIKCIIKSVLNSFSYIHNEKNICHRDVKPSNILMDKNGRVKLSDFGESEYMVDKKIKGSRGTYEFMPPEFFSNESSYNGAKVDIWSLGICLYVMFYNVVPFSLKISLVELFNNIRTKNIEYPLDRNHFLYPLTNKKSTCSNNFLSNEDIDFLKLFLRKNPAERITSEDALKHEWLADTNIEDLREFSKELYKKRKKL

Usually inhibition stands for the drop in the measured response relative to a control, in per cent. With `COc1cccc2[nH]c(NCCCNCc3cc(Br)cc(Br)c3)nc12`, the growth inhibition is 2% in assay [1] and 88% (active) in assay [4]. The inhibition in assay [2] was 5%; in assay [3] it was -8%. Besides, the result in assay [5], in assay [6], in assay [7] and in assay [8] was inactive.

Regarding `Cc1nc(-c2cccc(C(=O)NC3CCC(CCN4CCc5ccc(-c6cccnc6)cc5CC4)CC3)c2)no1` (stereo not given), the growth inhibition in assay [1] is 4%; in assay [4], 98% (active). Further, the results for the inhibition in assay [2] and in assay [3] were 17% and -1%, respectively. Also, the outcome in assay [5], in assay [6], in assay [7] and in assay [8] was inactive.

As to `CCCCCC(NCCCC)c1ccc(OCCOc2ccc(C(CCCCC)NCCCC)cc2)cc1` (stereo not given), the values for the growth inhibition in assay [1] and in assay [4] were 96% (active) and 88% (active), respectively. The inhibition in assay [2] is 99% (active); in assay [3], -2%. Moreover, the outcome in assay [5], in assay [6], in assay [7] and in assay [8] was inactive.

Take `CC(C)CC(=O)N1CCNC[C@@H]1C(=O)NCc1ccc(Cl)c(Cl)c1`: the results for the growth inhibition in assay [1] and in assay [4] were 16% and 99% (active), respectively. In addition, the inhibition in assay [2] and in assay [3] was -3% in each case. In addition, the result in assay [5], in assay [6], in assay [7] and in assay [8] was inactive.

With `O=C(c1ccc(-c2ccc(-c3nc4ccc(C(F)(F)F)cc4[nH]3)s2)cc1)N1CCN(CCc2ccccc2)CC1`, the growth inhibition is 60% (active) in assay [1] and 98% (active) in assay [4]. For the same compound, the inhibition in assay [2] is 23%; in assay [3], -5%. For the same compound, the result in assay [5], in assay [6], in assay [7] and in assay [8] was inactive.

For the compound `COc1ccccc1CN1CCC(NC(=O)c2ccc(-c3cccc(C(F)(F)F)c3)s2)CC1`, the values for the growth inhibition in assay [1] and in assay [4] were 12% and 85% (active), respectively. The inhibition in assay [2] is 83% (active); in assay [3], -2%. For the same compound, the result in assay [5], in assay [6], in assay [7] and in assay [8] was inactive.

In the case of `NC1CCN(Cc2ccc(-c3ccc(-c4nc5ccccc5[nH]4)cc3)cc2)C1` (stereo not given), the values for the growth inhibition in assay [1] and in assay [4] were 100% (active) and 101% (active), respectively. Further, the inhibition in assay [2] is 34%; in assay [3], -5%. In addition, the result in assay [5], in assay [6], in assay [7] and in assay [8] was inactive.

Consider `Cc1cccc2[nH]c(-c3cccc(-c4cccc(C(=O)NCCc5cn(C)cn5)c4)c3)nc12`, for which the growth inhibition is 78% (active) in assay [1] and 101% (active) in assay [4]. In addition, the inhibition in assay [2] is 12%; in assay [3], 8%. The outcome in assay [5], in assay [6], in assay [7] and in assay [8] was inactive.

On to `c1ccc(CCNCc2cccc(-c3ccccc3CNCc3ccc4c(c3)OCO4)c2)nc1`, for which the results for the growth inhibition in assay [1] and in assay [4] were 80% (active) and 90% (active), respectively. Also, the inhibition was 41% in assay [2] and -2% in assay [3]. The outcome in assay [5], in assay [6], in assay [7] and in assay [8] was inactive.

With `CN1CCC(N2CCN(CCOc3cc(NC(=O)/C=C/c4ccccc4Cl)ccc3Br)CC2)CC1`, the results for the growth inhibition in assay [1] and in assay [4] were 99% (active) and 101% (active), respectively. The figures for the inhibition in assay [2] and in assay [3] were 36% and -1%, respectively. Further, the result in assay [5], in assay [6], in assay [7] and in assay [8] was inactive.

Consider `COc1ccccc1NS(=O)(=O)c1cc(C(=O)Nc2ccc(N3CCOCC3)c(S(=O)(=O)Nc3ccccc3Cl)c2)ccc1Cl`, for which the growth inhibition in assay [1] is 25%; in assay [4], 97% (active). Also, the inhibition in assay [2] was -3%; in assay [3], -2%. Besides, the outcome in assay [5], in assay [6], in assay [7] and in assay [8] was inactive.

In the case of `OC1(Cc2ccccc2)CCN(Cc2cccc(-c3c[nH]c4nc(NC5CCCC5)ncc34)c2)CC1`, the growth inhibition in assay [1] is 35%; in assay [4], 96% (active). The inhibition in assay [2] was 45%; in assay [3], 4%. In addition, the outcome in assay [5], in assay [6], in assay [7] and in assay [8] was inactive.

In the case of `O=C(Nc1ccc(C(F)(F)F)cc1)c1ccc(S(=O)(=O)NC2CCCN(CC3CCCCC3)C2)cc1` (stereo not given), the growth inhibition in assay [1] was -1%; in assay [4], 99% (active). In addition, the inhibition was 45% in assay [2] and -5% in assay [3]. In addition, the result in assay [5], in assay [6], in assay [7] and in assay [8] was inactive.

Regarding `COc1cccc(C=NNc2cc(C)nc3ccccc23)c1`, the growth inhibition in assay [1] was 46%; in assay [4] it was 101% (active). The inhibition in assay [2] is 16%; in assay [3], -8%. Moreover, the outcome in assay [5], in assay [6], in assay [7] and in assay [8] was inactive.

In the case of `CNC(=O)Cc1ccc(C(=O)Nc2cccc(-c3ccc(-c4nc5c(C)cccc5[nH]4)s3)c2)cc1`, the results for the growth inhibition in assay [1] and in assay [4] were 25% and 91% (active), respectively. The inhibition in assay [2] is 66% (active); in assay [3] it was 0%. Moreover, the outcome in assay [5], in assay [6], in assay [7] and in assay [8] was inactive.

With `CCNc1c2ccc(Cl)cc2nc2ccc(OC)cc12`, the growth inhibition is 100% (active) in assay [1] and 99% (active) in assay [4]. Besides, the inhibition in assay [2] is 16%; in assay [3] it was 0%. In addition, the result in assay [5], in assay [6], in assay [7] and in assay [8] was inactive.

Turning to `CC1(C)N=C(N)N=C(N)N1OCc1cc(Cl)cc2c1OCOC2`, the growth inhibition in assay [1] was 64% (active); in assay [4] it was 95% (active). In addition, the results for the inhibition in assay [2] and in assay [3] were 65% (active) and -1%, respectively. For the same compound, the result in assay [5], in assay [6], in assay [7] and in assay [8] was inactive.

With `c1ncc(CCNc2nc(Nc3ccc4c(c3)OCO4)nc(NC3CCCC3)n2)[nH]1`, the growth inhibition in assay [1] was -3%; in assay [4] it was 80% (active). The inhibition is -1% in assay [2] and -2% in assay [3]. The result in assay [5], in assay [6], in assay [7] and in assay [8] was inactive.

With `NC1CCCN(Cc2cccc(-c3cccc(-c4nc5ccccc5[nH]4)c3)c2)C1` (stereo not given), the growth inhibition in assay [1] was 61% (active); in assay [4] it was 101% (active). Also, the inhibition in assay [2] was 24%; in assay [3], -5%. The result in assay [5], in assay [6], in assay [7] and in assay [8] was inactive.

With `CCNc1cc(C(=O)N[C@@H](Cc2ccccc2)[C@H](O)CNC(C)C)cc(N2CC(c3ccccc3)CCS2(=O)=O)c1` (stereo not given in full), the growth inhibition is 99% (active) in assay [1] and 98% (active) in assay [4]. In addition, the inhibition in assay [2] was 0%; in assay [3] it was -1%. The outcome in assay [5], in assay [6], in assay [7] and in assay [8] was inactive.
